From PubChem BioAssay
Shiga inhibitor: Shiga toxin inhibition; 9.2% of 290,000 active; inhibition, % at 38.7 µM; Vero cells, Shiga toxin protein synthesis inhibition reporter; in the data active means inhibition mostly above about 28%, no sharp cut-off; inactive means mostly below about 43%
RE007 growth inh: less growth of the S. pombe RE007 Vpr strain | 0.21% of 360,000 active | S. pombe RE007 Vpr strain, BacTiter-Glo ATP luminescence, 24 h | AID 651644 | Potency, µM (series often up to 92.2 µM), usual class: inhibitors; active means well fitted falling curve with a large enough effect; inconclusive means small, poorly fitted or top-dose-only effect; inactive means no such curve, though single readings can be large or run the other way; further: nearly all actives have a fitted effect of over 50% in size
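Fission yeast RE007 carrying one integrated HIV-1 vpr copy, seeded at OD 0.01 in PMG+AL medium with 23 nL pinned compound. Grown 24 h at 30 degrees; viability read by BacTiter-Glo luminescence after 5 min.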
Cycloheximide cs: counter-screen hit for Shiga toxin inhibitors, cycloheximide; cell reporter, cycloheximide protein synthesis inhibition counterscreen; 12% of 300,000 active; AID 2314; max response, %; in the data active means max response mostly above about 13%, no sharp cut-off; inactive means mostly below about 14%; further: read at 38.3 µM for the half of the compounds with a filed dose
LmPK inh: blocks Leishmania mexicana pyruvate kinase activity; AID 1721; purified LmPK, Kinase-Glo ATP luminescence, 1 h; 0.37% of 290,000 active; Potency, µM (titrated, usually from 57.5 µM), actives largely listed as inhibitors
Target sequence (Q27686 whole entry, looked up): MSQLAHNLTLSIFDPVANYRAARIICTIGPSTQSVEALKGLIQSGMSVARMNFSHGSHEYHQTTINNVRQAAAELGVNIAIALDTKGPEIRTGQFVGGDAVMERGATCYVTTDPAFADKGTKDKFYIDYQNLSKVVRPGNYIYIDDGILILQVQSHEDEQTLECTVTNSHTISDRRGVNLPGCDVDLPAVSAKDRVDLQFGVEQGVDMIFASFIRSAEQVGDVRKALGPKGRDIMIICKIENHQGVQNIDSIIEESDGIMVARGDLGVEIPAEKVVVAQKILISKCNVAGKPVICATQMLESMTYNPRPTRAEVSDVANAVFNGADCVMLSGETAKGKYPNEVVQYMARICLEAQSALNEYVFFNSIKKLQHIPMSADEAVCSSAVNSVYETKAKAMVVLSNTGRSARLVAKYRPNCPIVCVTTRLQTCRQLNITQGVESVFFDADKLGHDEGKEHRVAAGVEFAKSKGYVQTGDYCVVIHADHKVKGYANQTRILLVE
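qHTS format; LmPK 0.1 nM; substrates PEP 0.5 mM and ADP 0.1 mM. One-hour room-temperature incubation, then coupled luciferase luminescence; 0.5 nM enzyme wells mark activation.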
FBPA Giardia inh: inhibitors of Giardia lamblia fructose-1,6-bisphosphate aldolase | A8B2U2 | purified Giardia FBPA | Potency, µM (titrated, usually from 59.6 µM), most hits filed as inhibitors | 0.71% of 290,000 active | AID 2451; further: nearly all actives have a fitted effect of over 55% in size
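Giardia FBPA (40 nM reagent) was preincubated 10 min at RT with compound (up to 57.5 uM final), then substrate plus GAPDH/TPI/NAD/arsenate coupling system with diaphorase/resazurin was added; resorufin fluorescence (525/598 nm) was read after 20 min.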
Tb PYK inh: inhibitors of Trypanosoma brucei pyruvate kinase; 0.12% of 410,000 active; Potency, µM (doses to about 76.8 µM), hits mostly inhibitors; TbPYK enzyme, Kinase-Glo Plus ATP luminescence, 45 min; further: nearly all actives have a fitted effect of over 50% in size
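Luminescence from Kinase-Glo Plus, added after a 45-minute room-temperature reaction, served as the end-point read-out. The enzyme and substrate were preincubated with compound before ADP (130 uM final) initiated turnover. Concentration-effect curves came from normalized qHTS data.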
Numbers stand for hits; 0 = inactive; ? = inconclusive; - = not tested or not shown; + = active, no number; [ ] = remark or other dose. This excerpt belongs to a sample that is enriched for hits. Unless noted, the call rests on the fitted dose curve; in most records, active means well fitted curve in the direction sought with a large enough effect; inconclusive means small, poorly fitted or top-dose-only effect, or another doubt; inactive means no such curve, though single readings can be large; an effect the other way counts as inactive or inconclusive.

SMILES	Shiga inhibitor	RE007 growth inh	Cycloheximide cs	LmPK inh	FBPA Giardia inh	Tb PYK inh
COc1ccc(-c2oc3ccc(C)cc3c(=O)c2O)cc1OC	-	-	-	-	0	-
O=C(Nc1ccc(Br)cc1)Nc1nc2c(s1)CCCCCC2	-	-	-	-	-	0
Cc1nc(CNS(=O)(=O)c2ccc(Br)cc2)cs1	0	0	0	0	0	0
COc1ccccc1C/C(N)=N/OC(=O)c1cccc([N+](=O)[O-])c1	0	0	0	0	0	0
CCc1ccccc1Nc1nn2c(=O)c3ccc(C(=O)NCCC4=CCCCC4)cc3nc2s1	-	-	-	-	-	0
C/C(=N\Nc1cccc([N+](=O)[O-])c1)c1cc2ccccc2o1	43.8	0	40.1	0	0	0
Cc1cccc(NC(=O)CC2CCC2)c1	0	0	20.0	0	0	0
COC(=O)[C@@H](NC(=O)O[C@@H]1C(=O)c2ccc(OC)cc2O[C@H]1c1ccc2c(c1)OCO2)C(C)C	-	-	-	-	0	-
Cc1ccc(NC(=O)CCC(=O)c2cccs2)cc1F	0	0	26.8	0	0	0
CCCCNC(=O)NNC(=O)c1ccco1	0	0	0	0	0	0
CNC(=O)NC(=O)Cn1cnc2sc(-c3ccccc3)cc2c1=O	0	0	0	0	0	0
CC1=NN(c2nc(-c3ccc(C)cc3)cs2)C(=O)C1N=Nc1cccc(C)c1 (centres undefined)	0	0	20.4	0	0	0
CO[C@H]1COC(=O)[C@@H](C)COC(=O)[C@@H](OCc2ccccc2)/C=C\[C@@H]1C	-	-	-	-	0[12.9 µM]	-
Nc1ccc(C(=O)OCc2nc3ccccc3[nH]2)cc1	0	0	0	0	0	0
Cc1[nH]c2ccccc2c1C(=O)COC(=O)C1CC(=O)N(Cc2ccccc2)C1 (centres undefined)	0	0	0	0	0	0
COc1ccc2nc(N3CCCC3)[nH]c2c1	0	0	19	0	0	0
COc1ccc(C(=O)Nc2nnc(S(=O)(=O)N(C)c3ccc(C)cc3)s2)cc1	-	-	-	-	-	0
O=C(NCc1ccc(Cl)cc1)N1CCc2ccccc2C1	0	0	29	0	0	0
Cc1cc(N2CCOCC2)ccc1/C=C\[N+](=O)[O-]	0	7.94µM	0	0	0	0
CCc1ccc(-n2nc(C)c3c(C)cc(=O)n(CC(=O)Nc4cc(Cl)ccc4OC)c32)cc1	-	-	-	-	-	0
C/C(=N\NC(=O)CC#N)c1cc2ccccc2oc1=O	29	0	16	0	0	0
Cc1ccc(SCC(=O)N2CCN(c3ccccn3)CC2)cc1	52	?	18	0	0	0
CCOC(=O)c1cnc2c(-c3ccccc3)cnn2c1C	91	0	39	0	0	0
Cc1ccc(C(=O)/C=C/NNC(=O)c2ccccc2O)cc1	0	0	0	0	0	0
Cc1ccc(S(=O)(=O)Oc2ccccc2/C=N/Nc2ccc(C(=O)O)cc2)cc1	0	0	26	0	0	0
SMILES	Shiga inhibitor	RE007 growth inh	Cycloheximide cs	LmPK inh	FBPA Giardia inh	Tb PYK inh
Cc1[nH]n(C(N)=S)c(=O)c1N=Nc1ccc2ccccc2c1	93	?	45	0	0	0
Cc1ccc(S(=O)(=O)NCCc2csc(-c3cccc(F)c3)n2)cc1	-	-	-	-	-	0
CC(C)CNC(=S)Nc1ccc(Oc2ccccc2)cc1	0	-	21	0	0	0
COc1ccc2nc(N)sc2c1	0	0	0	0	0	0
COc1ccc(-n2c(Cc3cccn3C)nnc2SCC(=O)Nc2cccc(OC)c2)cc1	0	0	0	0	0	0
C/C(=N\O)c1ccc2c3ccccc3n(C)c2c1	105	?	46	0	0	0
CCOc1ccc(CCNC(=O)CSc2nnnn2-c2ccccc2)cc1OCC	-	-	-	-	-	0
COC(=O)CSc1nc(NC(C)C)nc(N(C)C)n1	0	0	0	0	0	0
CCOC(=O)c1[nH]c(C)c(C(=O)OCCOc2cccc(C)c2)c1C	0	0	22	0	0	0
CC(=O)c1ccc(N2CCN(C(=O)C3CCCN(S(=O)(=O)c4cnc[nH]4)C3)CC2)cc1 (centres undefined)	0	0	22	0	0	0
CC(C)(C)c1ccc(C(=O)NNC(=O)c2ccccc2Br)cc1	0	0	31	0	0	0
COc1cccc(C(=O)Nc2ccc(C(=O)OCc3cc(=O)n4cc(C)sc4n3)cc2)c1	-	-	-	-	-	0
CCn1c2ccccc2c2cc(/C(C)=N/O)ccc21	0	?	0	0	0	0
CCCCC(=O)N1C/C=C\C(c2ccc(OC)cc2)N(Cc2ccc(F)cc2)C(=O)C1Cc1ccccc1 (centres undefined)	0	-	0	-	0	-
CN1CCC(=NNC(=O)C(=O)Nc2ccccc2)CC1	25	0	24	0	0	0
CN1/C(=N\O)c2cccc3cccc1c23	0	0	0	0	8.91µM	0
C/C(=N\Nc1nc(-c2ccc(C)cc2)nc2ccccc12)c1ccc([N+](=O)[O-])cc1	0	-	0	0	0	-
CCOC(=O)/C(C#N)=C/c1cc(C)n(-c2ccc(Br)cc2)c1C	0	-	0	0	0	-
CCOc1ccc(C(=O)Nc2cccc3cccnc23)cc1	0	0	0	0	0	0
O=S(=O)(c1cccc(-c2n[nH]c(=S)n2Cc2ccccc2)c1)N1CCOCC1	0	0	0	0	0	?
CN(C)c1ccc(C(=O)NC2(N3CCC3=O)CCCC2)cc1	0	0	22	0	0	0
Cc1ccc2nc(SCC(=O)c3c(C)[nH]c4ccccc34)[nH]c2c1	0	0	21	0	?	0
COc1ccc(/C=N/NC(=O)c2cccnc2)cc1COc1ccc([N+](=O)[O-])c(C)c1	0	0	0	0	0	0
O=C(NCc1ccccn1)c1cc(-c2ccccc2)on1	140.5	0	35.5	0	0	0
Cc1cccc2c1-c1sc(C(=O)Nc3cccnc3)cc1CO2	42	0	19	0	0	0
SMILES	Shiga inhibitor	RE007 growth inh	Cycloheximide cs	LmPK inh	FBPA Giardia inh	Tb PYK inh
CSc1ccc(CN(C)CC(=O)NCc2ccccc2)cc1	0	0	0	0	0	0
O=C(Nc1ncccc1Cl)c1cc2ccccc2o1	73	0	30	0	-	0
CC(Oc1ccc2c3c(c(=O)oc2c1)CCC3)C(=O)NC1CCN(Cc2ccccc2)CC1 (centres undefined)	0	0	0	0	-	0
COc1ccc(N2CSC3=C(C#N)C(c4cc(OC)ccc4OC)CC(=O)N3C2)c(OC)c1 (centres undefined)	0	0	0	0	1.6µM	7.9µM
O=c1[nH]c(SCCN2CCOCC2)nc(O)c1-c1ccccc1	0	0	0	0	0	0
COc1ccccc1-n1cc(C(=O)NCC(=O)N2CCN(c3ccccn3)CC2)c2ccccc2c1=O	0	0	16	0	0	0
CC(=O)c1ccc(NC(=S)NNC(=O)c2ccncc2)cc1	0	0	16	0	0	0
O=C(N/N=C/c1cc2ccccc2[nH]1)c1ccccc1Cl	0	0	16.4	0	0	0
Cc1ccc(CNc2ccc(-c3nc(-c4ccccn4)no3)cc2[N+](=O)[O-])cc1	-	-	-	-	-	0
CCN1CCc2c(sc(NC(=O)c3ccc4ccccc4c3)c2C(N)=O)C1	0	-	19.6	0	-	-
